# Data: PubChem BioAssay AID1768 (National Center for Advancing Translational Sciences (NCATS), 2009)
# Hit rate of the full screen: of about 270,000 compounds, about 620 (0.23%) were called active. Roughly 12% stayed inconclusive and do not appear here. What follows is part of a selection rich in actives, with near analogues and random picks from the rest. Values without a mark were called inactive. The call rests on the fitted dose curve; in most records, active means well fitted inhibition curve with a large enough effect in the polarisation, with a control signal flat (not every such curve was filed as active); inconclusive means small, poorly fitted or top-dose-only effect, or effect the other way, or a change in a side signal; inactive means no such curve, though single readings can be large or run the other way; the % refers to the polarisation.
# Target: Menin (Homo sapiens) (UniProt O00255)
# Sequence (O00255 whole entry, looked up): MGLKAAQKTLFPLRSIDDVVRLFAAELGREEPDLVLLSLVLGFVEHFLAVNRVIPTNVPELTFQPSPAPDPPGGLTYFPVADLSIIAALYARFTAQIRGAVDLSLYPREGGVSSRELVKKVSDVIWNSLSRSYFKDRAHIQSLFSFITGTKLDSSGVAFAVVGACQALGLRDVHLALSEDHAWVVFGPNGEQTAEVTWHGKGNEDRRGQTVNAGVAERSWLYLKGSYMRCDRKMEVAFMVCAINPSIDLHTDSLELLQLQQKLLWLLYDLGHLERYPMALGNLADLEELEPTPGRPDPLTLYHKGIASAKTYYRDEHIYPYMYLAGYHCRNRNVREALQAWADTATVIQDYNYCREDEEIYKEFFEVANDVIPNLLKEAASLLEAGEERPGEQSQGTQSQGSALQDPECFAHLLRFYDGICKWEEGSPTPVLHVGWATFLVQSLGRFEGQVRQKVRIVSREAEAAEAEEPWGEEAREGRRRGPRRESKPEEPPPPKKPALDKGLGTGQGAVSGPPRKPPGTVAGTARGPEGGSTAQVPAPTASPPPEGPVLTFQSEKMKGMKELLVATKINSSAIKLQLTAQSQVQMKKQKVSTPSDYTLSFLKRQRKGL
# Assay: qHTS Assay for Inhibitors Targeting the Menin-MLL Interaction in MLL Related Leukemias: Competition With Texas Red Labeled MLL-derived Mutant Peptide; on FP activity change, negative = inhibition: % of control where 0% means no effect
# Conditions: fluorescence polarization; series mostly up to 61.6 µM; FP activity change, negative = inhibition: at the top concentration
# From the text: qHTS Assay for Inhibitors Targeting the Menin-MLL Interaction in MLL Related Leukemias NIH Chemical Genomics Center [NCGC] NIH Molecular Libraries Probe Centers Network [MLPCN] MLPCN Grant: MH084875-01A1 Assay Submitter (PI): Jolanta Grembecka, Tomasz Cierpicki, University of Virginia Translocations of the MLL (Mixed Lineage Leukemia) gene are frequently found in human leukemias affecting both children and adults. Fusion of MLL to one of more than 60 genes results in generation of oncogenic proteins upregulating Hox genes, which are vital to blood cell development. Patients harboring fusion of the MLL gene suffer from aggressive leukemias and respond poorly to available therapies. All of the oncogenic fusion proteins have a preserved N-terminal fragment of MLL that has been identified to interact with menin. It has been recently discovered that association with menin is critical to the leukemogenic activity of the MLL fusion oncoproteins. Selective targeting of the menin-MLL interaction could provide an attractive therapeutic approach to develop novel drugs for MLL-related leukemias. Small molecules blocking the menin-MLL interaction should reverse the oncogenic potential of MLL fusion proteins. We have developed and optimized a fluorescence polarization-based assay for the identification of Menin-MLL inhibitors. The assay was run employing two different MLL-derived peptides. The present assay uses a 12 amino acid peptide labeled with fluorescein at its N-terminus. This peptide consists of the menin high affinity binding motif from MLL and is potently bound by menin. Another peptide with a mutated sequence, labeled with Texas Red, was used in parallel as a less stringent screen for inhibitors.
# The Menin protein, the MLL-wild type (w.t.) derived peptide (N-terminal 12 amino acids), the MLL-derived peptide labeled with Texas Red and the MLL-w.t. peptide labeled with Fluorescein were kindly supplied by laboratory of Dr. Jolanta Grembecka, University of Virginia. All protein and peptide solutions were stored in single use aliquots at -80C. The Eu3+ Cyrptate-conjugated mouse monoclonal antibody anti-6 Histidine (Eu3+-AB) and the Streptavidin-XL665 conjugate (XL665) were purchased from Cisbio International (Bedford, MA). All antibody and XL665 conjugate solution stocks were stored in single use aliquots at -20C. The Buffer components for all assays were purchased from Sigma-Aldrich (St. Louis, MO) and Invitrogen (Carlsbad, CA). FP Assay Reagents: 1. FP reaction buffer: 50 mM Tris-HCl pH 7.5, 50 mM NaCl, 1mM DTT. Before use, 0.05% BSA is added. 2. Menin protein, MLL-w.t. labeled with fluorescein, MLL-mutant peptide labeled with texas red. Stored in singe use aliquots at -80C. 3. MLL-w.t. unlabeled peptide as positive control: 10 uM final in FP buffer. FP Assay Procedure: 1. Prepare Menin at 200 nM, MLL-w.t.-fluorescein at 25 nM, and MLL-mutant-texas red at 50 nM mixture in FP buffer. 2. Prepare Menin at 200 nM, MLL-w.t.-fluorescein at 25 nM, MLL-mutant-texas red at 50 nM, and 10 uM MLL-w.t. unlabeled mixture in FP buffer. 3. Prepare MLL-w.t.-fluorescein at 25 nM and MLL-mutant-texas red at 50 nM mixture in FP buffer. 3. Dispense 4 ul per well of reagent in step 1 in columns 2, 4 - 48 in a black 1536 well plate, dispense 4 ul per well of reagents from steps 2 and 3 in columns 1 and 3 respectively. Incubate plate at ambient for 15 minutes. 4. Transfer 23 nl per well of compound to plate and incubate at ambient for 1 hr. 5. Read fluorescence polarization for each label using the PerkinElmer Envision. Envision protocol for fluorescein: FITC FP Dual Enh Mirror, Excitation filter 480, Emission filter (1) P-pol 535, Emission filter (2) S-pol 535 Envision protocol for texas red: FP Dual Enh Mirror, Excitation filter 555, Emission filter (1) P-pol 632, Emission filter (2) S-pol 632
# Potency means the concentration at half of the fitted maximal effect.
SMILES,"FP activity change, negative = inhibition",Potency
O=C(c1cc(C(=O)N2CCN(c3ccc(F)cc3)CC2)cc([N+](=O)[O-])c1)N1CCN(c2ccc(F)cc2)CC1,2.04%,–
O=c1[nH]n(-c2ccc([N+](=O)[O-])cc2)c(=O)c2ccccc12,–,31.6 µM (active)
COc1ccc(-c2noc(CCCC(=O)NC3CCCC3)n2)cc1OC,-7.12%,–
Cc1ccc(S(=O)(=O)c2nc(-c3cccs3)oc2NCc2cccnc2)cc1,7.57%,–
Cc1ccc(O)c(CNc2nc3ccccc3[nH]2)c1,4.64%,–
C=CCn1c(SCC(=O)NC)nnc1C12CC3CC(CC(C3)C1)C2,-14.9%,–
CC(C)C[C@H]1CN=C(Nc2ccccc2)N1CC1CCCCC1,-13.1%,–
Cc1cccc(OCC(=O)Nc2ccc(NC(=O)c3ccco3)c(C)c2)c1,-22.6%,–
O=C(COC(=O)c1cccs1)Nc1ccccc1Cl,0.3%,–
CC(C)CNS(=O)(=O)c1ccc(CCC(=O)NCc2ccc(Cl)cc2)cc1,-21.7%,–
Cc1cccc(S(=O)(=O)N2CN(CC3CCCO3)c3nc4ccccc4nc32)c1 (stereo not given),20.6%,–
CCC(C(=O)OC)n1cnc2scc(-c3ccc(C)cc3)c2c1=O (stereo not given),-3.92%,–
Cc1ccc(C(=O)Oc2coc(CSc3nnc(NC(=O)c4cccs4)s3)cc2=O)cc1C,-14.4%,–
Cc1cccc(OC(C)C(=O)N2CCc3ccccc3C2)c1 (stereo not given),-12.6%,–
CCCN1CC=C2C(C#N)=C(N)C(C#N)(C#N)C(c3cc(OC)ccc3OC)C2C1 (stereo not given),-20.9%,–
CCc1ccc(S(=O)(=O)N/N=C\c2ccc([N+](=O)[O-])o2)cc1,35.3%,–
CCOCCCNc1nc(-c2ccccc2)nc2ccccc12,19.4%,–
COC(=O)c1ccc(CN2C(=O)NC(c3ccccc3)(c3ccccc3)C2=O)o1,-16.5%,–
CCc1ccc(N(C(=O)c2csnn2)C(C(=O)NC2CCCCC2)c2cccnc2)cc1 (stereo not given),-8.39%,–
COc1ccc(NC(=O)c2sc3nc(C)nc(N4CCN(c5ccccn5)CC4)c3c2C)c(OC)c1,-4.1%,–
Cc1ccc(N2CCN(C(=O)c3cccs3)CC2)c(C)c1,-9.4%,–
COC(=O)C(CC(C)C)NS(=O)(=O)c1cc(Br)ccc1Br (stereo not given),-7.91%,–
COCCNc1ccc(-c2n[nH]c(=O)c3ccccc23)cc1[N+](=O)[O-],12.6%,–
COc1ccc(Br)cc1C1C2C=CCC(C)C2C(=O)N1Cc1ccccc1 (stereo not given),-15.8%,–
CC(=O)N1CCOc2ccc(S(=O)(=O)N3CCN(c4cccc(C(F)(F)F)c4)CC3)cc21,14.8%,–

SMILES,"FP activity change, negative = inhibition",Potency
COc1ccc(NC(=O)c2cc(-c3cc(OC)c(OC)c(OC)c3)nc3ccccc23)c(OC)c1,13.1%,–
Cc1ccc(C(=O)Nc2nnc(-c3cccs3)s2)cc1C,–,10 µM (active)
CC(C)CN(Cc1c(O)ccc2c(=O)c(-c3ccccc3)coc12)CC(C)C,16.6%,–
COc1cc(OC)c2c(C)cc(=O)oc2c1C(CCN1CCCCC1)c1ccc(N(C)C)cc1 (stereo not given),-13.6%,–
C=C1CCN(C(CC(C)C)C(=O)NCc2cc(OC)c(OC)c(OC)c2)S(=O)(=O)c2ccccc21 (stereo not given),-12.1%,–
Cc1ccc(N(Cc2cc(=O)[nH]c3ccccc23)C(=O)CCl)cc1,–,10 µM (active)
O=C(O)Cc1ccc(NC(=O)c2cccs2)cc1,34.4%,–
CCCN1CCC(=O)N(C(CSc2ccc(C)cc2)Cc2ccccc2)CC1 (stereo not given),-25.5%,–
Cc1ccc(CNC(=O)C2CCCN2S(=O)(=O)c2ccc3c(c2)C(C)(C)C(=O)N3C)cc1 (stereo not given),2.45%,–
c1cnc(Nc2nc(-c3ccc4ccccc4c3)cs2)nc1,–,17.8 µM (active)
Cc1cc2oc(=O)cc(CN(C)Cc3ccc(OC(F)F)cc3)c2cc1Cl,7.43%,–
Cc1ccccc1CN1CCC(C(=O)Nc2ccc(Oc3cccnc3)cc2)CC1,-9.01%,–
COc1cccc(OCC(O)CNC(=O)c2oc3c(C)c(C)ccc3c2C)c1 (stereo not given),-16.1%,–
CCOC(=O)[C@H]1[C@H]2COc3cc(OC)ccc3[C@@H]2N2C(=O)N(c3ccc(Br)cc3)C(=O)[C@@]12C,2.14%,–
Cc1nc2ccc(C(=O)N(C)CC3CCCN(CCc4ccc(Cl)cc4)C3)cc2[nH]1 (stereo not given),0.888%,–
CC1C(=O)C(C)C(c2ccc(O)cc2)NC1c1ccc(O)cc1 (stereo not given),20.1%,–
CCN1C(=S)N[C@@H](c2cccc(C(F)(F)F)c2)C(C(=O)OC)=C1C,-22.2%,–
FC(F)(F)c1nnc2c3ccccc3c(Cl)nn12,-2.32%,–
CCn1c(=N)c(C(=O)NCCCOC)cc2c(=O)n3cccc(C)c3nc21,-13.2%,–
Cc1ccc(O)c(/C=N/NC(=O)COc2ccc3c(C)cc(=O)oc3c2)c1,7.45%,–
CN(Cc1ccccc1)C(=O)C1CCCN(c2ncnc3c2nc2n3CCCCC2)C1 (stereo not given),-7.48%,–
COC(=O)c1sc(=S)n(-c2ccccc2)c1N,4.57%,–
CNC(=O)[C@]1(C(F)(F)F)C[C@H](CCc2ccccc2)CCCO1,3.94%,–
COc1cccc(CCNC(=O)c2cccc(NC(=O)C3=C(C)OCCS3)c2)c1,-0.071%,–
COc1cc(OC)c2c(c1C(CCN1CCCCC1)c1ccc(N(C)C)cc1)OC(=O)CC2c1ccc(N(C)C)cc1 (stereo not given),2.4%,–
